What all share (assay): DAPPL (digital affinity profiling via proximity ligation, sequencing); 10 mM Tris-HCl pH 7.5, 50 mM NaCl, 1 mM DTT, 4% glycerol, room temperature, 30 min; GST-TFs on glutathione beads, 16-mer random dsDNA library, 0.1% formaldehyde crosslink after washing; high values mean tight binding
The target of one assay is T1, FEV (Homo sapiens, UniProt Q99581 1-238).
T1 sequence: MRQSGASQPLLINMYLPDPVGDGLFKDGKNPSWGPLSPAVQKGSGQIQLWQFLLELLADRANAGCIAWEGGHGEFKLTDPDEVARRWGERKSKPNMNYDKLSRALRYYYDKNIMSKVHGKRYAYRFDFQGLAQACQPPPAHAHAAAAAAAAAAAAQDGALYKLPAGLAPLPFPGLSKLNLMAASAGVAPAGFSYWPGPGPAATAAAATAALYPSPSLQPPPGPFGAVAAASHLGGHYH
Particulars: protein: recombinant; tags: N-terminal GST; dsDNA, one strand shown. A digest of the protocol: (§1)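 After expression in yeast as GST fusions, human transcription factors were bound to glutathione beads, DNA-barcoded and mixed with a tag-only sample. The pools were incubated with 200 nmole of a 16-mer random double-stranded DNA library in Tris/NaCl/DTT/glycerol buffer (30 min, room temperature), washed and crosslinked with 0.1% formaldehyde. Proximity ligation with BsaI/T4 ligase ran for 1 h at 37 °C, before PCR amplification and sequencing on an Illumina NextSeq500. Binding signal is a hexamer's read frequency for a factor divided by its frequency for the tag-only sample.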

The target of another assay is ETV5 (Homo sapiens, UniProt P41161 1-510). The note with it: protein: recombinant; tags: N-terminal GST; dsDNA, one strand shown. In short, it runs like this: as §1
A further assay deals with HSF1 (Homo sapiens, UniProt Q00613 1-529). The note with it: protein: recombinant; tags: N-terminal GST; chain copies: 3; dsDNA, one strand shown. In short, it runs like this:
as §1

For a further assay, the target named is T2, SPIC (Homo sapiens, UniProt Q8N5J4 1-248).
T2 sequence: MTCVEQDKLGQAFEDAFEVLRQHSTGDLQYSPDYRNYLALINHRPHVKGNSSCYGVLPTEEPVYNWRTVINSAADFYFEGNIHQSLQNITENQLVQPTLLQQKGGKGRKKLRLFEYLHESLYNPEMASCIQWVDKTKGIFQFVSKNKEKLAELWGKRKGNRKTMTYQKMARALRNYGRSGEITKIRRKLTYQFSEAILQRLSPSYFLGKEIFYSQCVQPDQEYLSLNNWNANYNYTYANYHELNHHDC
The note with it: protein: recombinant; tags: N-terminal GST; dsDNA, one strand shown. A digest of the protocol: as §1

A further assay addresses ELF4 (Homo sapiens, UniProt Q99607 1-663). The note with it: protein: recombinant; tags: N-terminal GST; dsDNA, one strand shown. In short, it runs like this: as §1
Another assay addresses T3, ELK4 (Homo sapiens, UniProt P28324-2 1-405).
T3 sequence: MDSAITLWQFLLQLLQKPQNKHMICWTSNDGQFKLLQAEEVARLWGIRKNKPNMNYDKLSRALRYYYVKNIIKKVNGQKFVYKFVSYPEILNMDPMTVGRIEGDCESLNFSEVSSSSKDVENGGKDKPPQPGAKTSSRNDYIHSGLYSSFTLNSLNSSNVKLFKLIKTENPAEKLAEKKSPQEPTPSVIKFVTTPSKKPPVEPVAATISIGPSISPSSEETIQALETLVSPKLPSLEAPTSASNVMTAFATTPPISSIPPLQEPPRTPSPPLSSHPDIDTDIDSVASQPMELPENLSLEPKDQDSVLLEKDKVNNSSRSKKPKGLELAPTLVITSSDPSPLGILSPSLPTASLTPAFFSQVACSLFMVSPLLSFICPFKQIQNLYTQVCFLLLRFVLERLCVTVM
The note with it: protein: recombinant; tags: N-terminal GST; dsDNA, one strand shown. A digest of the protocol:
as §1

Another assay has as its target T4, ETV2 (Homo sapiens, UniProt O00321 1-342).
T4 sequence: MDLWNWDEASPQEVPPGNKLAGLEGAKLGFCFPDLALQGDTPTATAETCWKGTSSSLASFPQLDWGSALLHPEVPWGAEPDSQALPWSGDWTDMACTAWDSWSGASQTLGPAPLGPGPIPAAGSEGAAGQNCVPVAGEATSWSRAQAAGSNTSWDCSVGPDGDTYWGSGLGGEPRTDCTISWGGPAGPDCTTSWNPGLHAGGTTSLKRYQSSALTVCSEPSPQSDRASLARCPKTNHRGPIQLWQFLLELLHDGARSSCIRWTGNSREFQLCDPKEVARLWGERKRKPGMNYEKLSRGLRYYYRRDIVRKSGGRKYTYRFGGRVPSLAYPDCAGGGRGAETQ
Particulars: protein: recombinant; tags: N-terminal GST; dsDNA, one strand shown. In short, it runs like this: as §1

The target in the next assay is T5, ELF3 (Homo sapiens, UniProt P78545 1-371).
T5 sequence: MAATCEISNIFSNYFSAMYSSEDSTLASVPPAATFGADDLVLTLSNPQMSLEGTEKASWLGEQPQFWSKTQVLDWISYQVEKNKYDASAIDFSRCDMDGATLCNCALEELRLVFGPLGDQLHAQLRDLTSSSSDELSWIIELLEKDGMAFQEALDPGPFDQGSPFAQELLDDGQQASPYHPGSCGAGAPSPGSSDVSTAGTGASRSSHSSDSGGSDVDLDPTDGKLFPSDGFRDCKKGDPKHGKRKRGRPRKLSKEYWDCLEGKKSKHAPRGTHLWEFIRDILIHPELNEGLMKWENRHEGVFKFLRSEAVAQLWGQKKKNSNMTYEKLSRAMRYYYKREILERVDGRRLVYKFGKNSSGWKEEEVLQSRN
The note with it: protein: recombinant; tags: N-terminal GST; dsDNA, one strand shown. In short, it runs like this:
as §1

A further assay has as its target CRX (Homo sapiens, UniProt O43186 1-299). Particulars: protein: recombinant; tags: N-terminal GST; dsDNA, one strand shown. In short, it runs like this:
as §1

For a further assay, the target named is ETV1 (Homo sapiens, UniProt P50549 1-477). The note with it: protein: recombinant; tags: N-terminal GST; dsDNA, one strand shown. A digest of the protocol:
as §1

The target in another assay is T6, ERF (Homo sapiens, UniProt P50548 1-548).
T6 sequence: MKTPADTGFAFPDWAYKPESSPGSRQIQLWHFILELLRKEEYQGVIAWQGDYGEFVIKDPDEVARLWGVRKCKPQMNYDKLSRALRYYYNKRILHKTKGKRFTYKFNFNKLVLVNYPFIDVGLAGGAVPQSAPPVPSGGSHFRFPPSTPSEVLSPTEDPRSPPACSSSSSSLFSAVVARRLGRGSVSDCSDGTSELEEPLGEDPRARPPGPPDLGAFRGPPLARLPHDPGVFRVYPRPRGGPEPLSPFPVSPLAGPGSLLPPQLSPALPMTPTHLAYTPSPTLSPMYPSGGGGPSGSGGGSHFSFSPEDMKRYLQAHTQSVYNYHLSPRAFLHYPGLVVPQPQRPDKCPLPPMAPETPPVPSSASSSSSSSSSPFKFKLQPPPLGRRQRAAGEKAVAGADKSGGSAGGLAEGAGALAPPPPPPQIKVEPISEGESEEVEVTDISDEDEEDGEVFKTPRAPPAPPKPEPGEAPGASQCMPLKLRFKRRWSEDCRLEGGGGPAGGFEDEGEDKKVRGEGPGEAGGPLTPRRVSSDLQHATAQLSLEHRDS
The note with it: protein: recombinant; tags: N-terminal GST; dsDNA, one strand shown. A digest of the protocol:
as §1

Another assay concerns the target T7, ETV3L (Homo sapiens, UniProt Q6ZN32 1-361).
T7 sequence: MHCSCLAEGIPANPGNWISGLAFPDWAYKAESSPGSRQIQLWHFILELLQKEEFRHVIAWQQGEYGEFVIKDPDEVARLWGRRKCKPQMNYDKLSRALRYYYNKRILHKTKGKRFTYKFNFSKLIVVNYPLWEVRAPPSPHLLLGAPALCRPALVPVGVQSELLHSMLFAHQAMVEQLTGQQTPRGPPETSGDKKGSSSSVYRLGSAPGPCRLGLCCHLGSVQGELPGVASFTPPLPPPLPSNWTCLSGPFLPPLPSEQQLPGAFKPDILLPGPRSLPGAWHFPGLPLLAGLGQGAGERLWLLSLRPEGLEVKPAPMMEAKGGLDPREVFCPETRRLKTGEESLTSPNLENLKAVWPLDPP
Particulars: protein: recombinant; tags: N-terminal GST; dsDNA, one strand shown. In short, it runs like this:
as §1

For the next assay, the target named is T8, ETS2 (Homo sapiens, UniProt P15036 1-469).
T8 sequence: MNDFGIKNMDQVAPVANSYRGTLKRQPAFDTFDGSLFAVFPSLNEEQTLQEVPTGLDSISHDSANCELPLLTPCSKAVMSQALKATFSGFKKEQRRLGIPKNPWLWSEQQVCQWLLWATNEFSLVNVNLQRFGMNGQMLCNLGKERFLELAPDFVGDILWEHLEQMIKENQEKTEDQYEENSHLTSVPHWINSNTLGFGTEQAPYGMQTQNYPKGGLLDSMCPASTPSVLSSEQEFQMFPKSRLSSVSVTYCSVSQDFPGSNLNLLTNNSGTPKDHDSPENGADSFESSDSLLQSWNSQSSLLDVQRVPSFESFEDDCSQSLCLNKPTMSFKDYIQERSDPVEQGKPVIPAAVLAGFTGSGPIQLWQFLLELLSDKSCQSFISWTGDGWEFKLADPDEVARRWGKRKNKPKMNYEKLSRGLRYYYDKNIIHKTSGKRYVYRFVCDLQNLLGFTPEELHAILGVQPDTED
Particulars: protein: recombinant; tags: N-terminal GST; dsDNA, one strand shown. In short, it runs like this:
as §1

The target in the next assay is T9, SPDEF (Homo sapiens, UniProt O95238 1-335).
T9 sequence: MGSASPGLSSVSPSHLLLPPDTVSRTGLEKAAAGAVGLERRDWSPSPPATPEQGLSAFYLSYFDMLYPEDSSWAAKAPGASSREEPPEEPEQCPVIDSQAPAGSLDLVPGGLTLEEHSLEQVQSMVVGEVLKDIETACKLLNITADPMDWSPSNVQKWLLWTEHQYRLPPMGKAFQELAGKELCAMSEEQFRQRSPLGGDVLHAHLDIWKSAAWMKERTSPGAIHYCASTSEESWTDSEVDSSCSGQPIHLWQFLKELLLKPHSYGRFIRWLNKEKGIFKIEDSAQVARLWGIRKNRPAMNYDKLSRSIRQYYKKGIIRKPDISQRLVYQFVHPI
Particulars: protein: recombinant; tags: N-terminal GST; dsDNA, one strand shown. A digest of the protocol:
as §1

The target of the next assay is T10, ETV7 (Homo sapiens, UniProt Q9Y603 1-341).
T10 sequence: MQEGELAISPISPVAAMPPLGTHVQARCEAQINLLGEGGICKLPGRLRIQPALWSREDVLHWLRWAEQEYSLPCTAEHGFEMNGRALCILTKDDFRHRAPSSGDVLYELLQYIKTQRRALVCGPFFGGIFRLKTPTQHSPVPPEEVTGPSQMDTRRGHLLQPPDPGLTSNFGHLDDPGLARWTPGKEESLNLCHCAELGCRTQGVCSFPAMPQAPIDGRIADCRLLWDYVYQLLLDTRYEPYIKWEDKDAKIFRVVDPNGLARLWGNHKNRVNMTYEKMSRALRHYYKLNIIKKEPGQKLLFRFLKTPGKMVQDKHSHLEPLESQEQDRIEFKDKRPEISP
The note with it: protein: recombinant; tags: N-terminal GST; dsDNA, one strand shown. A digest of the protocol:
as §1

In the next assay the target is T11, ELF5 (Homo sapiens, UniProt Q9UKW6-2 1-255).
T11 sequence: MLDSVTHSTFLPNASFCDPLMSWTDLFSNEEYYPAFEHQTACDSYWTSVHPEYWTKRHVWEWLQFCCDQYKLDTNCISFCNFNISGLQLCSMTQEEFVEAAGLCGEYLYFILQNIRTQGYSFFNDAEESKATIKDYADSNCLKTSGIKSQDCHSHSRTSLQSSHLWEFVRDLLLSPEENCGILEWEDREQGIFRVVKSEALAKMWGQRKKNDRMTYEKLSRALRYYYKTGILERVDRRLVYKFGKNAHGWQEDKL
Particulars: protein: recombinant; tags: N-terminal GST; dsDNA, one strand shown. In short, it runs like this:
as §1

Another assay addresses T12, ETV3 (Homo sapiens, UniProt P41162-2 1-143).
T12 sequence: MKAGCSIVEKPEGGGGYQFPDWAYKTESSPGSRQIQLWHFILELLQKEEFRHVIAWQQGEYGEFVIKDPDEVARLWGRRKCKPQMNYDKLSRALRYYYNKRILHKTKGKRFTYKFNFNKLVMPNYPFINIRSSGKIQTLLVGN
Particulars: protein: recombinant; tags: N-terminal GST; dsDNA, one strand shown. In short, it runs like this:
as §1

Another assay deals with ETV6 (Homo sapiens, UniProt P41212 1-452). The note with it: protein: recombinant; tags: N-terminal GST; dsDNA, one strand shown. A digest of the protocol: as §1
ETV6, sequence (P41212 whole entry): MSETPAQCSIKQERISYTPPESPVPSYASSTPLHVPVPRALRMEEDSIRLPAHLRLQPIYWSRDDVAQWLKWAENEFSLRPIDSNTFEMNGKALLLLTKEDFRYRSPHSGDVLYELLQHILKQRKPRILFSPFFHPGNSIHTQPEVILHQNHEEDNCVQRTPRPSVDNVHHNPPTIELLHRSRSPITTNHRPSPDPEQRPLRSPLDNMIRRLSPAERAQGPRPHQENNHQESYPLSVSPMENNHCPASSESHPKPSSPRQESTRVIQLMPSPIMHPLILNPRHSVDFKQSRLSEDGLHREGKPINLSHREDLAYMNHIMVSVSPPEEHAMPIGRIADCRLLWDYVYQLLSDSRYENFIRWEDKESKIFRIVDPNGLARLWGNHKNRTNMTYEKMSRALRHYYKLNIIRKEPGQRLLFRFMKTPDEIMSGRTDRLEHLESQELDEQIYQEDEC

ETV5, sequence (P41161 whole entry): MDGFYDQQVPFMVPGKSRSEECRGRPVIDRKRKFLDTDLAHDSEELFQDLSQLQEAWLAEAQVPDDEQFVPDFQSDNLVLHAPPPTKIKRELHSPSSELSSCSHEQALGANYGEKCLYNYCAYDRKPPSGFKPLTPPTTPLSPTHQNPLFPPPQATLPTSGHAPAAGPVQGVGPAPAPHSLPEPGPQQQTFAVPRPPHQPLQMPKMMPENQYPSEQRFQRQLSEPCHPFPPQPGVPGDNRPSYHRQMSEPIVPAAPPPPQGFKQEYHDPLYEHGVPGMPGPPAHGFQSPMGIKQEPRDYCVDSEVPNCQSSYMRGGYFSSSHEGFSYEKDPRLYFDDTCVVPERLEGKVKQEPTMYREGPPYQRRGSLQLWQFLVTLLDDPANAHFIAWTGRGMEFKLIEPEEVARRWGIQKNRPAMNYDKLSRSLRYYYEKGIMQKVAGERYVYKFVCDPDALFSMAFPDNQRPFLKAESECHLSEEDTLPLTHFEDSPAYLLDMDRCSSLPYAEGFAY
HSF1, sequence (Q00613 whole entry): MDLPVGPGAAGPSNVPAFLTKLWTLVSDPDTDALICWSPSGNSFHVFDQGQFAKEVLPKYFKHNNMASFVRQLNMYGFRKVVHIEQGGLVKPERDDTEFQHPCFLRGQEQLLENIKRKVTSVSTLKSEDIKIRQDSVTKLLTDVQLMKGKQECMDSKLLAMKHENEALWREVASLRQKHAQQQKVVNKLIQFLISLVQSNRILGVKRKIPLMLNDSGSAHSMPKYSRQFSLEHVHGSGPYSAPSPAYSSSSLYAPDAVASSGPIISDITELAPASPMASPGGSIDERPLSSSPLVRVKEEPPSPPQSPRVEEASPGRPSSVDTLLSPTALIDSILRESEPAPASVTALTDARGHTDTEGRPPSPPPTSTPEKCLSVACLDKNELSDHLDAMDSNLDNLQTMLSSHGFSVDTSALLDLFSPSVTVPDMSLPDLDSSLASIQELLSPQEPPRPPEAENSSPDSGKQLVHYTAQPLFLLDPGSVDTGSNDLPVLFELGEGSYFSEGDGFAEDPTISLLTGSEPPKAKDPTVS
ELF4, sequence (Q99607 whole entry): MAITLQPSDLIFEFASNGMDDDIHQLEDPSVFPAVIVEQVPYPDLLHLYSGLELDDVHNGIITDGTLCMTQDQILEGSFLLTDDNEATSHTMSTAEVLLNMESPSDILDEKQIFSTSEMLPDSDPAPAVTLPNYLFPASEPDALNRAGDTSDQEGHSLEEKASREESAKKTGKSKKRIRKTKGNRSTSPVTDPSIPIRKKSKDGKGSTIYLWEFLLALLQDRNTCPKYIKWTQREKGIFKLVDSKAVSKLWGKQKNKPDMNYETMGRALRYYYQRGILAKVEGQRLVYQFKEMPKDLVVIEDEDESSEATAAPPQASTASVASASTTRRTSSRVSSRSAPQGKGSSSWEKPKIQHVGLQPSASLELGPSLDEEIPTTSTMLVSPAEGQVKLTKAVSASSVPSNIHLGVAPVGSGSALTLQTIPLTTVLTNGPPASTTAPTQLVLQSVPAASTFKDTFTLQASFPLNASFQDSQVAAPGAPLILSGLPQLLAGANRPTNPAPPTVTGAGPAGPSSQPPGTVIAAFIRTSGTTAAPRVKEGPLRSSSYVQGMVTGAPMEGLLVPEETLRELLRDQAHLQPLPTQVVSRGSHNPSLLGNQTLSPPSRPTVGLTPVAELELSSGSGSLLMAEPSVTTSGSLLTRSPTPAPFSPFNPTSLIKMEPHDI
CRX, sequence (O43186 whole entry): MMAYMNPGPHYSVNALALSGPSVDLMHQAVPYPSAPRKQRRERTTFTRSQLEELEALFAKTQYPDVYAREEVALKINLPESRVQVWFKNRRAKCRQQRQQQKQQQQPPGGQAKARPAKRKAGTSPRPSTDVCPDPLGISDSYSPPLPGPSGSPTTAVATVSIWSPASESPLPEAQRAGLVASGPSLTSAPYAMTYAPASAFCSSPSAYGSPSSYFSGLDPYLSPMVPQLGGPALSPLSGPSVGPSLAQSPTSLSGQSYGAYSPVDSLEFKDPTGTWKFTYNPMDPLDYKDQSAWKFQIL
ETV1, sequence (P50549 whole entry): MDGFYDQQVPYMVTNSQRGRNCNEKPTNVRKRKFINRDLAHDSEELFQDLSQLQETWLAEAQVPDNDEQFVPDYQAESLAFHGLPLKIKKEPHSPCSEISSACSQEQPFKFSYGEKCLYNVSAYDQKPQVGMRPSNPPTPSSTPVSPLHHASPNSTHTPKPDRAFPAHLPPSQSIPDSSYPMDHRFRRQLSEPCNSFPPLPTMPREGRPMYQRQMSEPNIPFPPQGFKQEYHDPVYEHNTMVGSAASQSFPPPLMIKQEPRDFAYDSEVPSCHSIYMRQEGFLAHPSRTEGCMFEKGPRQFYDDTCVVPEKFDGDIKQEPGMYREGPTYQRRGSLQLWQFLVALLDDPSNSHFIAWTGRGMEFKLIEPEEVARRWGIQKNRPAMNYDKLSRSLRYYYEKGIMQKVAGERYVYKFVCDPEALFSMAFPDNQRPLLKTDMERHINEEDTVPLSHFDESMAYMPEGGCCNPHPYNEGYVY

Regarding ATGCCT, the binding signal in the assay with FEV was 1.35 fold enrichment (6-mer frequency, TF over GST control); with ETV5, 1.41 fold enrichment (6-mer frequency, TF over GST control); with HSF1, 1.13 fold enrichment (6-mer frequency, TF over GST control); in the assay with SPIC it was 1.55 fold enrichment (6-mer frequency, TF over GST control); in the assay with ELF4, 1.29 fold enrichment (6-mer frequency, TF over GST control); with ELK4, 1.49 fold enrichment (6-mer frequency, TF over GST control). Moreover, the binding signal with ETV2 is 1.2 fold enrichment (6-mer frequency, TF over GST control); in the assay with ELF3, 1.4 fold enrichment (6-mer frequency, TF over GST control); with CRX, 1.28 fold enrichment (6-mer frequency, TF over GST control); with ETV1 it was 1.33 fold enrichment (6-mer frequency, TF over GST control); in the assay with ERF, 1.42 fold enrichment (6-mer frequency, TF over GST control); with ETV3L, 1.28 fold enrichment (6-mer frequency, TF over GST control). Further, the binding signal in the assay with ETS2 is 1.43 fold enrichment (6-mer frequency, TF over GST control); with SPDEF it was 1.41 fold enrichment (6-mer frequency, TF over GST control); with ETV7, 1.26 fold enrichment (6-mer frequency, TF over GST control); in the assay with ELF5 it was 1.34 fold enrichment (6-mer frequency, TF over GST control); with ETV3, 1.4 fold enrichment (6-mer frequency, TF over GST control); with ETV6, 1.29 fold enrichment (6-mer frequency, TF over GST control).

These data come from publication PMC7862700, “An all-to-all approach to the identification of sequence-specific readers for epigenetic DNA modifications on cytosine”.
